HEK293 tox = qHTS of GLP-1 Receptor Inverse Agonists: Cytotox Screen | actives 0.13% (n = 410,000) | Potency, µM (highest dose often 38.3 µM), inactives show at the top dose activity change, negative = inhibition, actives largely listed as inhibitors | HEK293 cAMP-luciferase reporter cells, luminescence, 24 h;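 further: loss of luciferase light is scored as toxicity; potency means the concentration at half of the fitted maximal effect; on the % scale 0 is the no-effect control and ±100 the full control effect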
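Quantitative HTS format, 1536 wells, 200 cells/uL seeded. Compounds: 23 nL, 24 h, 37 °C. Detection: luciferase reagent, luminescence at 12 min RT; decreased signal taken as cytotoxic.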
hERG WT inh = qHTS for Inhibitors of KCHN2 3.1: Wildtype qHTS; Voltage-gated inwardly rectifying potassium channel KCNH2 (Homo sapiens), Q12809; U2OS, BacMam KCNH2, thallium flux FluxOr; stronger effect = lower value; activity change, % at 1.84 µM; actives 0.37% (n = 340,000);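 active means maximum activity change below -70%; inconclusive means maximum activity change between -70% and -50%; inactive means maximum activity change above -50%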; further: on the % scale 0 is the no-effect control and ±100 the full control effect
Target sequence (Q12809 whole entry, looked up): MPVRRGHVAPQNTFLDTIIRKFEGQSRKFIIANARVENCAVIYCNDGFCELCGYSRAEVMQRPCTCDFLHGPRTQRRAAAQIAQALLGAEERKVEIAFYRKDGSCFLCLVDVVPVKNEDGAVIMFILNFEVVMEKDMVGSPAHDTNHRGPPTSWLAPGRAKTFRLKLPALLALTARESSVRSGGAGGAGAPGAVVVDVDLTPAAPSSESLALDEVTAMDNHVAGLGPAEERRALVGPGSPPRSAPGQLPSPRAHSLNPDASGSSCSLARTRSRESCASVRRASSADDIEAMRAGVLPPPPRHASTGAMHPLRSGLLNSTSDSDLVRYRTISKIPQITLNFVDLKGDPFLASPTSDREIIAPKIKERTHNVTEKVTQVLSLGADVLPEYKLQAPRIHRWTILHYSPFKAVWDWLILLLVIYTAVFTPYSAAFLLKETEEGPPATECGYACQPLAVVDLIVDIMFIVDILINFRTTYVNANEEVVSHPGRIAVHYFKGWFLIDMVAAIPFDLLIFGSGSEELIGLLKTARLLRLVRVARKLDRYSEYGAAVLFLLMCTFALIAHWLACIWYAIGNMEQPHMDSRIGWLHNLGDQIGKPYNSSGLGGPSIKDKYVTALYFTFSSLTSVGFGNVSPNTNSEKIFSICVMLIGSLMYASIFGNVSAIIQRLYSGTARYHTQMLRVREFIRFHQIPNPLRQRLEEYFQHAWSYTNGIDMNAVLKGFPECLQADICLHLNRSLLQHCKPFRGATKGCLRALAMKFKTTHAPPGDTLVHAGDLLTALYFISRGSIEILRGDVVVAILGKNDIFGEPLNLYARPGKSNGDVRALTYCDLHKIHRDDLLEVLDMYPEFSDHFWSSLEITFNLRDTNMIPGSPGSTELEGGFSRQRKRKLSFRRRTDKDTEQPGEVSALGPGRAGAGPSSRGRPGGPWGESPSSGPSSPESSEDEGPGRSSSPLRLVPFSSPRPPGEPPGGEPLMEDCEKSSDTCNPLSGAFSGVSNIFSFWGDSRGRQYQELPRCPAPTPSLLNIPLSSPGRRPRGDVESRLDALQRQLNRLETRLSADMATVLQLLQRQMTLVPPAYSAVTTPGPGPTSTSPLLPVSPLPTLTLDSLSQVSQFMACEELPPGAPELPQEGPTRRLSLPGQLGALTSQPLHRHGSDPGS
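U2OS cells transduced with wild-type KCNH2 virus are loaded with FluxOr dye for 45 min, and thallium flux is measured in kinetic reads before and after stimulation buffer. Rate constants are normalized to DMSO controls.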
GLS inh = qHTS for Inhibitors of Glutaminase (GLS); Glutaminase kidney isoform, mitochondrial (Homo sapiens), O94925; GLS enzymatic activity, qHTS titration; Potency, µM (highest dose often 45.5 µM), for the others: top-dose activity change, negative = inhibition, most hits filed as inhibitors; actives 0.21% (n = 410,000); AID 624170, 2012; further: potency means the concentration at half of the fitted maximal effect; on the % scale 0 is the no-effect control and ±100 the full control effect
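Read-out is an Amplex red fluorescence increase coupled through glutamate oxidase and HRP, measured before and after 30 min room-temperature incubation. hKGA is in 45 mM KH2PO4 (pH 8.2) with 0.02% Tween-20; glutamine added as 1mM solution.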
GLP1R ag = qHTS of GLP-1 Receptor Agonists | Glucagon-like peptide 1 receptor (Homo sapiens), P43220 | HEK293 GLP-1R CRE-luciferase, luminescence, 4-6 h; cells express a hypersensitive GLP-1R form | Potency, µM (doses to about 45.6 µM), for the others: at the top dose activation, actives largely listed as activators | actives 0.007% (n = 380,000) | AID 624172, 2012; further: potency means the concentration at half of the fitted maximal effect; % of control where 0% means no effect
KCNH2 3.1 inh = qHTS for Inhibitors of KCHN2 3.1: Mutant qHTS | AID 720553, 2013 | actives 0.95% (n = 340,000) | Potassium voltage-gated channel subfamily H member 2, brain isoform KCNH2 3.1 (human) | activity change, % (tested at about 1.8 µM) | U2OS KCNH2 3.1, thallium flux FluxOr; stronger effect = lower value;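 active means maximum activity change below -70%; inconclusive means maximum activity change from -70% to -50%; inactive means maximum activity change above -50%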;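 further: thallium influx rate constant from kinetic fluorescence after stimulation buffer; on the % scale 0 is the no-effect control and ±100 the full control effect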
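Steps: virus added to U2OS suspension (4 h, RT, dark); medium with 10% FBS added, cells plated, 37 C overnight; FluxOr/Red40 loading buffer 45 min RT; stimulation buffer, 2 min kinetic read; rate constant normalized.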
GLP1R inv ag = qHTS of GLP-1 Receptor Inverse Agonists (Inhibition Mode); Potency, µM (top dose mostly 38.3 µM), without a hit: at the top dose activity change, negative = inhibition, actives largely listed as inhibitors; HEK293 GLP-1R CRE-luciferase, luminescence, 24 h; GLP-1R form is constitutively active; actives 1.6% (n = 410,000); further: potency means the concentration at half of the fitted maximal effect; on the % scale 0 is the no-effect control and ±100 the full control effect; nearly all actives have a fitted effect of over 55% in size
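Cells are plated, allowed 12 hours at 37 deg C, then treated with compounds for 24 hr before luciferase detection reagent is added and luminescence is read after 12 min at room temperature. The HEK293 line carries constitutively active GLP-1R with a cAMP-responsive reporter.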
Active calls of the source: *; ? = inconclusive; · = no result given; [ ] = dose if it differs, or a comment. In the library only some 2.8% were active in any assay of this set; here they are far more common. Unless noted, the call rests on the fitted dose curve; in most records, active means well fitted curve in the direction sought with a large enough effect; inconclusive means small, poorly fitted or top-dose-only effect, or another doubt; inactive means no such curve, though single readings can be large; an effect the other way counts as inactive or inconclusive.

SMILES	HEK293 tox	hERG WT inh	GLS inh	GLP1R ag	KCNH2 3.1 inh	GLP1R inv ag
CN1CCN(C(=O)COc2ccc3ccccc3c2)CC1	2%	3	-19%	0%	17	14%
COc1ccc([C@H]2C[C@@H](O)[C@H](n3cc(COC(=O)c4ccccc4)nn3)CN2CC2CCCCC2)cc1	-29%	0	0%	-1%	-1	11µM*
O=c1c2ccccc2nc(/C=C/c2ccccc2)n1-c1ccc(O)cc1	-18%	-14	-5%	27%	-42	5.6µM*
O=C(COc1ccc2ccccc2c1)N1CCN(CC2CC3C=CC2C3)CC1 (centres undefined)	-2%	11	13%	-1%	6	8.9µM*
CCCCNc1cc(C)nc(NCc2ccccc2)n1	11µM*	30	10%	9%	-30	?
Cn1nc(C(C)(C)C)cc1C(=O)N1CCCCC1c1cc(C(=O)Nc2ccc(F)c(Cl)c2)no1 (centres undefined)	1%	·	5%	-7%	·	10µM*
COc1ccccc1Cc1c(-c2ccc(F)cc2)nc2cc(C)c(Br)c(C)n12	5%	·	2%	2%	·	?
CN1[C@@H]2CC[C@H]1CC(OC1c3ccccc3CCc3ccccc31)C2 (some centres undefined)	?	56	-10%	-1%	-36	2µM*
CC(Cc1ccccc1Sc1ccccc1O)N(C)C (centres undefined)	6%	9	38%	-15%	-5	7.9µM*
Cn1cc(SCC(=O)Nc2nc3ccccc3s2)c2ccccc21	?	26	-1%	-14%	-12	10µM*
O=C(Nc1ccccn1)NC12CC3CC(CC(C3)C1)C2	-17%	-3	-7%	2%	8	1.4µM*
O=C(NC(c1ccc(-c2ccccc2)cc1)c1cnccn1)C1CCN(Cc2ccc(Oc3ccccc3)cc2)CC1 (centres undefined)	?	·	-2%	1%	·	4µM*
CCCN(CCC)c1c([N+](=O)[O-])cc(S(N)(=O)=O)cc1[N+](=O)[O-]	·	·	-2%[99.4 µM]	10%[96 µM]	·	·
CC(Cc1ccc2c(c1)OCO2)NO (centres undefined)	·	·	29%[99.4 µM]	1%[110 µM]	·	·
Cc1ccc(/C=C/C(=O)c2ccc(O)cc2)cc1	?	-1	5%	-3%	-40	?
O=C1C(I)=CC(=C(c2cc(I)c(O)c(I)c2)c2ccccc2C(=O)O)C=C1I	·	·	?	-1%	·	·
O=c1[nH]sc2cc(F)ccc12	?	-4	7.9µM*	0%	-4	?
Cc1ccccc1-n1c(/C=C/c2ccc(O)cc2)nc2ccccc2c1=O	84%	·	0%	·	·	11µM*
Cc1ccc(OCCSC2=NN2c2cc(C)nc(N)n2)cc1	1%	0	-6%	-4%	-3	168%
CN(C(=O)CNC(=O)OCc1ccccc1)c1ccc(Br)cc1C(=O)c1ccccc1Cl	?	0	0%	-4%	-4	2.8µM*
CN1C2CCC1CC(OC(c1ccccc1)c1ccccc1)C2 (centres undefined)	?	-1	-5%	2%	?	?
